# Tests used:
# Experiment in all cases: PBM binding z-score (relative to random genomic background probes); higher = stronger binding; sequences stand for … in GC…GCGATTGACAGCGTAGAATGAAGG
# [1] = test system: FXR:RXRa (NR concentration 270 nM, RXRa partner concentration 90 nM)
# Outline: (§1)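 On custom Agilent 4×180K arrays, double-stranded probes with 34-nt variable regions carried direct-repeat seeds, single-nucleotide variants, half-site ablations or random human genomic background. Ligand-free nuclear receptor dimers were applied for 1 h, and binding was read with antibodies against each partner (one per run). Binding z-scores come from regression-normalized fluorescence, with the random background probes as reference.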
# [2] = test system: LXRa:RXRa (NR concentration 270 nM, RXRa partner concentration 90 nM)
# Outline: as §1
# [3] = test system: LXRa homodimer (NR concentration 270 nM)
# Outline: as §1
# [4] = test system: LXRb:RXRa (NR concentration 270 nM, RXRa partner concentration 90 nM)
# Outline: as §1
# [5] = test system: LXRb homodimer (NR concentration 270 nM)
# Outline: as §1
# [6] = test system: PPARa:RXRa (NR concentration 270 nM, RXRa partner concentration 90 nM)
# Outline: as §1
# [7] = test system: PPARg:RXRa (NR concentration 180 nM, RXRa partner concentration 90 nM)
# Outline: as §1
# [8] = test system: PPARg:RXRa 270nM:90nM, anti-RXR (NR concentration 270 nM, RXRa partner concentration 90 nM)
# Outline: as §1
# [9] = test system: PPARg:RXRa 30nM:10nM, anti-RXR (NR concentration 30 nM, RXRa partner concentration 10 nM)
# Outline: as §1
# [10] = test system: PPARg:RXRa 90nM:30nM, anti-RXR (NR concentration 90 nM, RXRa partner concentration 30 nM)
# Outline: as §1
# [11] = test system: PPARg:RXRa DBDmut IVT, anti-RXR (DBD mutation: RXRa K156A/R161A, NR concentration 270 nM, RXRa partner concentration 90 nM)
# Outline: as §1
# [12] = test system: PPARg:RXRa IVT, anti-PPARg (NR concentration 270 nM, RXRa partner concentration 90 nM)
# Outline: as §1
# [13] = test system: PPARg DBDmut:RXRa IVT, anti-PPARg (DBD mutation: PPARg1 K132A/R137A, NR concentration 270 nM, RXRa partner concentration 90 nM)
# Outline: as §1
# [14] = test system: PPARg DBDmut IVT, anti-PPARg (DBD mutation: PPARg1 K132A/R137A, NR concentration 270 nM)
# Outline: as §1
# [15] = test system: PPARg homodimer (NR concentration 180 nM)
# Outline: as §1
# [16] = test system: PXR:RXRa (NR concentration 270 nM, RXRa partner concentration 90 nM)
# Outline: as §1
# [17] = test system: PXR homodimer (NR concentration 270 nM)
# Outline: as §1
# [18] = test system: RARa:RXR (NR concentration 270 nM, RXRa partner concentration 90 nM)
# Outline: as §1
# [19] = test system: RARa homodimer (NR concentration 270 nM)
# Outline: as §1
# [20] = test system: RARb:RXRa (NR concentration 270 nM, RXRa partner concentration 90 nM)
# Outline: as §1
Sequence,PBM binding z-score [1],PBM binding z-score [2],PBM binding z-score [3],PBM binding z-score [4],PBM binding z-score [5],PBM binding z-score [6],PBM binding z-score [7],PBM binding z-score [8],PBM binding z-score [9],PBM binding z-score [10],PBM binding z-score [11],PBM binding z-score [12],PBM binding z-score [13],PBM binding z-score [14],PBM binding z-score [15],PBM binding z-score [16],PBM binding z-score [17],PBM binding z-score [18],PBM binding z-score [19],PBM binding z-score [20]
CGTCCAAGGTCATAGGAGGTCATTGAAGACAGAT,7.83,7.82,7.86,6.99,1.61,5.94,5.65,5.98,2.75,4.71,3.6,4.68,0.258,0.325,4.58,7.17,10,6.52,2.32,5.47
CCTAGTTGGGCAGGAGGTCACACACCGGATATGA,2.73,2.97,1.41,2.79,-0.389,3.7,3.31,4.01,1.77,3.33,0.343,2.59,-0.448,-0.00376,2.16,3.77,0.916,3.7,1.59,3.15
CGTCAAAGTTCACCTAAGGTAACGTAAAGCACGC,6.94,6.74,3.99,4.24,1.27,5.11,5.63,5.75,2.48,4.52,0.554,2.63,0.556,0.77,3.35,5.29,3.14,4.17,0.893,5.21
TAGCCTAGGTCATTGGGCCAGTATAGTACGCATC,4.22,3.49,0.558,2.36,0.375,3.82,3.56,3.65,0.801,2.75,2.86,3.89,0.41,0.0888,0.963,1.58,-0.104,2.17,-0.237,3.59
GATACAGGGTCAATGCCAGAGTACGCGTATTGAT,6.02,3.64,-0.0445,3.44,-0.0572,5.2,4.79,4.33,1.52,2.95,2.46,3.45,0.722,0.999,1.86,2.96,0.00137,3.59,0.532,4.19
ACTAGTTGGTCAGCTGAGGTCACACACAATTCGG,4.25,3.46,1.96,3.8,0.66,3.89,1.97,2.31,0.854,1.58,1.96,3.06,0.93,1.21,2.63,5.47,2.09,4.69,2.64,3.79
TAGCATAGGTCATGCGGGCCAGTATAGTGTCGGC,5.29,5.13,0.874,3.33,-0.127,5.22,4.08,4.44,0.97,3.18,1,2.48,0.261,-0.165,1.08,2.83,0.0553,3.38,-0.53,4.13
TTACCAAGGTTAAAGGTCGTTGATGCACGCCTTG,4.98,5.1,1.51,4.06,0.439,5.64,7.98,8.34,8.79,8.95,2.09,4.53,0.805,0.292,2.41,5.16,0.943,6.63,0.588,3.68
ATCGAATGGTCGAGGTGAGTATAGAGAAAGGGAA,0.114,-0.0823,-0.329,-0.326,-0.256,0.069,0.444,-0.0117,0.061,0.091,-0.483,0.658,1.03,0.73,0.372,-0.283,0.0857,0.0342,0.112,0.541
CCTAGTTGGTCAGGAGGTCACAAACCGGATATGA,3.32,2.85,1.66,3.16,0.659,3.98,3.09,3.7,1.19,2.73,1.35,3.19,0.681,-0.00546,3.21,3.77,1.38,4.45,2.04,3.37
ACTAGGTGGTCAGCTGAGGTCACACACAATTCGG,3.12,3.37,2.31,3.52,-0.173,3.87,2.43,2.63,0.956,2.14,1.21,3.02,0.296,0.306,1.93,5.62,1.01,4.73,0.58,3.78
TCTCGGAGGACACGAAACGTCAGAGCTCGACATC,0.138,-0.218,-0.617,-0.347,-0.872,-0.13,0.395,0.915,2.04,1.4,1.4,0.0714,-0.35,-0.247,-0.276,-0.408,-0.586,-0.175,-0.713,1.25
CAAACCAGGTCACGAAAGGTCAAAGTCGAATGAC,7.94,8.2,8.63,7.45,3.02,6.66,9.2,7.84,5.15,7.6,6.74,7.37,0.599,1.79,6.46,7.33,5.57,8.04,4.58,5.74
ATCGAAAGGTCGACGAGGTGAGTATGCACCGTTT,4.61,3.13,-0.377,2.5,0.258,4.53,2.51,3.05,0.831,1.92,0.283,1.96,0.899,0.519,1.67,2.99,0.682,3.5,0.243,3.99
